The entries come from a sample that favours hits as a whole.
Pf Dd2 inh = blocks in vitro growth of P. falciparum Dd2 | AID 1347417 | Potency, µM (series often up to 28.9 µM), without a hit: at the top dose activity, negative = inhibition, hits mostly inhibitors | P. falciparum Dd2 growth, SYBR Green, 72 h | hit rate 4.3% among 120,000; active = well fitted inhibition curve with a large enough effect;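 note: plate controls were DMSO vehicle for no effect and reference drug for full effect; nearly all actives have a fitted effect of over 65% in size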
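Readout: SYBR Green fluorescence, 485 nm excitation, 535 nm emission, after ~16 h lysis at 37C. Before that, Dd2-infected red cells (2.5% hematocrit) grew 72 h with compound, 29 uM top final concentration.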
* marks the source's active call; other numbers are inactive results; i = inactive; [ ] = remark or other dose. Potency is the fitted concentration of half-maximal effect.

SMILES	Pf Dd2 inh
COc1cccc(Nc2ccc3c(n2)C(C)(C(=O)NC(C)C)CN(C)C3)c1 (configuration not stated)	2.5µM*
CS(=O)(=O)c1ncc(N(Cc2ccccc2)Cc2ccco2)c(C(=O)Nc2cccc(C(F)(F)F)c2)n1	6.3µM*
CCCN1C(=O)Cc2ccccc2C1C(=O)NCc1cc(OC)ccc1OC (configuration not stated)	i
CN(Cc1cccc(O)c1)C(=O)[C@H]1C[C@@H](C(=O)O)N(C)[C@H]1c1ccccc1F	-2%
CC(C)NC(=O)N1CCN(c2ccc(C=O)cc2)C(=O)C1	31%[44.1 µM]
Cc1cccc(NC(=O)C2CCCCC(=O)N2)c1 (configuration not stated)	-9%
C=CCCC(CN1CCSCC1)Oc1nc(OC)cc(OC)n1 (configuration not stated)	-18%
O=C(Cn1c2c(c(=O)n1Cc1ccccc1)CCN(Cc1ccccc1)C2)NCc1ccc2c(c1)OCO2	-6%
CC(=O)N[C@@H]1CN(C(=O)c2[nH]c3c(C)ccc(C)c3c2C)C[C@H]1C(C)C	-26%
CCOc1ccccc1C(=O)NCC(c1cccs1)S(=O)(=O)c1ccc(F)c(C)c1 (configuration not stated)	20%
COC[C@H]1C[C@@H](NCc2nccs2)[C@H](O)[C@@H]1O	-6%[44.1 µM]
CCOCCCNC(=O)C(c1ccccc1)N1Cc2ccccc2C1=O (configuration not stated)	i
COc1ccc(OC)c(C2CC(=O)c3c([nH]c(C(=O)OC4CCC(C)CC4)c3C)C2)c1 (configuration not stated)	10µM*
O=C(c1ccc(Cl)cc1)N1CC2(CCN(CC3CC3)C2)Cc2ccccc21 (configuration not stated)	6.3µM*
Cc1cccc(Cn2nnc(C(=O)Nc3cc(C)ccc3C)c2N)c1	2µM*
COc1ccc2nc(C[C@@H]3C[C@@H](C(C)C)[C@H](CNC(=O)CCC(=O)O)C=C3C)[nH]c2c1	-23%[44.1 µM]
O=C(Nc1ccccc1)c1cnc2n1CCN(Cc1cccc(O)c1)CC2	-19%[44.1 µM]
Cc1ccc(C)c(N2CCN(C(=O)Cn3c(C)c4cnn(-c5ccccc5)c(=O)c4c3C)CC2)c1	i
O=c1c2ccccc2nc(/C=C/c2ccccc2)n1-c1ccccc1F	i
NCc1cccc(-c2cc(C(F)(F)F)ccc2Cl)c1	10µM*
COc1cccc(-c2cc3c(=O)n(CCNC(=O)C4CCN(C(C)=O)CC4)ccn3n2)c1	-12%
COc1ccc(C(=O)N2CCCc3nc(C)nc(-c4ccc(O)cc4)c3C2)cc1	-13%
COc1ccc(OC)c(CNC(=O)C2CCN(c3cnc4nccnc4c3)CC2)c1	i
COc1cccc(-c2ccc(NC(=O)C3CCCN3C(=O)Cn3cccn3)cc2)c1 (configuration not stated)	-10%
CC(C)(C)c1ccc(C(=O)N2CC[C@H]3NC(=O)N(Cc4ccccc4)C(=O)[C@H]32)cc1	i
SMILES	Pf Dd2 inh
OCC1(CNCc2cccnc2)C[C@@H](O)[C@@H](O)C1 (some centres not stated)	-4%[44.1 µM]
CCC(CC)NC(=O)C1CCCN(S(=O)(=O)c2ccccc2)CCC(=O)NCC1 (configuration not stated)	-4%
CCOC(=O)N1CCc2c(sc3c2c(=O)n(-c2ccc(Cl)cc2)c(=O)n3Cc2cccc(OC)c2)C1	-21%
COc1cccc(CNC(=O)C2Cn3cccc3C(=O)N2Cc2ccccc2)c1 (configuration not stated)	-18%
Cc1nn(C)c(C)c1CCC(=O)N[C@@H]1CN(c2ncccn2)C[C@H]1CO	25%
O=C(CN1C(=O)NC2(CCOCC2)C1=O)Nc1ccc2c(c1)OCO2	33%
CCN(CC)C(=O)c1csc(-c2cccc(OC(C)C)c2)n1	-8%
CCCN1CCN(C(=O)c2ccc3c(c2)n(CC)c(=O)c2ccnn23)CC1	i
COc1ccc(-c2cc3ccc(O)c(CN4CCC(C)CC4)c3oc2=O)cc1	2.2µM*
Cc1ccc(NC(=O)Nc2nnc(N(CC(C)C)CC(C)C)s2)cc1Cl	-10%
COCCNC(=O)C1(C)CCc2cnc(NCc3ccccc3)nc21 (configuration not stated)	11%[44.1 µM]
O=C(c1ccc(CSc2nc3ccncc3n2Cc2cccc(F)c2)cc1)N1CCCCCC1	8.9µM*
Cc1ccc(-n2c(C3CCN(C(=O)c4cc(Cl)ccc4F)CC3)n[nH]c2=O)cc1	i
CN(C)c1nc2c(c(=O)[nH]1)CCN(Cc1cccc(C(F)(F)F)c1)CC2	-14%[5.79 µM]
O=C(CC1COCCN1)N(CCc1c[nH]c2ccccc12)C1CCCCC1 (configuration not stated)	8.9µM*
O=C(c1ccc(Cl)cc1)N1CC2(CCCN(Cc3ccccn3)C2)Cc2ccccc21 (configuration not stated)	-29%
Cc1ccc(-c2nc(C(=O)NCc3cc(F)cc(F)c3)no2)cc1	22%
Cc1nc(C)c(CN(C)C2CCCN(CCc3ccccc3)C2)nc1C (configuration not stated)	-16%
O=C(NC[C@H]1OC[C@@H](NCc2ccccc2)[C@@H]1O)c1ccccc1	i
O=C(NCC1CCOCC1)c1ccsc1	67%
O=C(Cn1ccn2nc(-c3ccccc3)c(CO)c2c1=O)NCc1ccc(F)cc1F	57%
Cc1cnc(CN(C)C(=O)C2CCCN(C3CCN(Cc4ccncc4)CC3)C2)[nH]1 (configuration not stated)	30%
COc1ccccc1NC(=O)Cn1c(=O)n(Cc2ccco2)c(=O)c2cccnc21	13%
COc1cc(CN2CC=C(C)CC2)ccc1OCC(O)CN1CCSCC1 (configuration not stated)	-14%
N#Cc1ccc(C(=O)N2CCC3(CC2)NC(=O)N(Cc2ccccc2Cl)C3=O)cc1	2.5µM*
SMILES	Pf Dd2 inh
COCCNC(=O)[C@@H]1C[C@H](Oc2cccnc2)CN1C(=O)C(C)C	15%
O=c1c2sc3ccccc3c2n(Cc2cccc(Cl)c2)c(=O)n1Cc1ccc(F)cc1	-17%
Cc1noc(-c2cn(C3CCN(C(=O)c4cc(F)ccc4F)C3)nn2)n1 (configuration not stated)	-6%
CC(C)(C)c1coc([C@@H]2COCCN2Cc2ccccc2F)n1	i
COCCN1C(=O)CS(=O)(=O)C12CCN(C(=O)c1ccccc1C)CC2	-5%
COc1ccc2c(c1)OCC(CNC(=O)c1scc3c1OCCO3)C2 (configuration not stated)	-19%
COC(=O)N1CCn2cc(C(=O)N3CCOCC3)nc2C1	11%[44.1 µM]
O=C(/C=C/c1ccco1)Nc1ccc(F)cc1	-14%
COc1ccc(CN2CCC3(CC2)CNC(=O)c2ccccc2O3)cc1	1%
COc1ccc(Nc2cc(C(=O)NC3CCCC3)c3ccccc3n2)cc1	4%
O=C1NCc2ccccc2CC12CCCN2Cc1ccc2ccccc2n1 (configuration not stated)	5%
COc1ccc(-c2onc(C)c2C)cc1S(=O)(=O)N1CCC(C)CC1	15%
Cc1nc(-c2ccc(F)cc2)n(CC(=O)Nc2ccc(C(C)C)cc2)c(=O)c1CCO	7.1µM*

Screens as filed in PubChem.
